Measured values: PubChem BioAssay (NCI)
This is part of a sample that, as a whole, favours compounds with a hit. Of some 83,000 tested, about 20% had one in any assay.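 For each line, cells grew in 96-well plates with the test compound present at a single concentration for 48 hours.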 Calls of active or inactive are those of the source. How the source made its calls: active means growth percent below 10; inactive means the rest.

Tests used:
Assay in all cases: NCI-60 one-dose screen, 48 h (100 = growth as untreated, 0 = no growth, -100 = all killed)
Conditions in all cases: 10 µM
SK-MEL-2 melanoma = tested on: SK-MEL-2 melanoma
EKVX NSCLC = tested on: EKVX NSCLC
SN12C renal = tested on: SN12C renal
UO-31 renal = tested on: UO-31 renal
TK-10 renal = tested on: TK-10 renal
ACHN renal = tested on: ACHN renal
CAKI-1 renal = tested on: CAKI-1 renal
A498 renal = tested on: A498 renal
CCRF-CEM leukemia = tested on: CCRF-CEM leukemia
MOLT-4 leukemia = tested on: MOLT-4 leukemia
SR leukemia = tested on: SR leukemia
RPMI-8226 leukemia = tested on: RPMI-8226 leukemia
OVCAR-8 ovarian = tested on: OVCAR-8 ovarian
OVCAR-5 ovarian = tested on: OVCAR-5 ovarian
OVCAR-4 ovarian = tested on: OVCAR-4 ovarian
SK-OV-3 ovarian = tested on: SK-OV-3 ovarian
IGROV1 ovarian = tested on: IGROV1 ovarian
OVCAR-3 ovarian = tested on: OVCAR-3 ovarian
HS 578T breast = tested on: HS 578T breast
NCI/ADR-RES ovarian = tested on: NCI/ADR-RES ovarian

Measured: growth

COc1ccc(C(=O)N/N=C/c2cc(C(F)(F)F)ccc2Cl)cc1
inactive: SK-MEL-2 melanoma 104% | EKVX NSCLC 75.7% | SN12C renal 93.6% | UO-31 renal 88.9% | TK-10 renal 107% | ACHN renal 108% | CAKI-1 renal 89.2% | A498 renal 67% | CCRF-CEM leukemia 103% | MOLT-4 leukemia 92.5% | SR leukemia 102% | RPMI-8226 leukemia 121% | OVCAR-8 ovarian 102% | OVCAR-5 ovarian 95.5% | OVCAR-4 ovarian 91.7% | SK-OV-3 ovarian 99.8% | IGROV1 ovarian 106% | OVCAR-3 ovarian 108% | HS 578T breast 92.6%

OCC1OC(n2ccc3c(NO)ncnc32)C(O)C1O (stereo not drawn)
active: SK-MEL-2 melanoma -78.6% | EKVX NSCLC -15.3% | SN12C renal -27.2% | UO-31 renal -25% | TK-10 renal -15.1% | ACHN renal -15.3% | CAKI-1 renal 1.77% | A498 renal -51.1% | CCRF-CEM leukemia -8.6% | MOLT-4 leukemia -32.9% | SR leukemia -30.2% | RPMI-8226 leukemia -21.7% | OVCAR-8 ovarian -32.5% | OVCAR-5 ovarian -3.92% | OVCAR-4 ovarian -5.14% | SK-OV-3 ovarian 1.15% | IGROV1 ovarian -32.1% | OVCAR-3 ovarian -31.7% | HS 578T breast -11% | NCI/ADR-RES ovarian -53.5%

OCC1OC2C(NC(=S)N2c2ccccc2)C(O)C1O (stereo not drawn)
inactive: SK-MEL-2 melanoma 111% | EKVX NSCLC 101% | SN12C renal 91.1% | UO-31 renal 101% | TK-10 renal 109% | ACHN renal 103% | CAKI-1 renal 91.4% | A498 renal 95.1% | CCRF-CEM leukemia 93.6% | MOLT-4 leukemia 107% | SR leukemia 95.6% | RPMI-8226 leukemia 97.1% | OVCAR-8 ovarian 97.2% | OVCAR-5 ovarian 105% | OVCAR-4 ovarian 110% | SK-OV-3 ovarian 105% | IGROV1 ovarian 121% | OVCAR-3 ovarian 102% | HS 578T breast 88% | NCI/ADR-RES ovarian 105%

CN(C)CCC1(c2ccccc2)CCN(C)C1=O (stereo not drawn)
inactive: SK-MEL-2 melanoma 95.4% | EKVX NSCLC 110% | SN12C renal 103% | UO-31 renal 87.4% | TK-10 renal 112% | ACHN renal 102% | CAKI-1 renal 103% | A498 renal 94.1% | CCRF-CEM leukemia 103% | MOLT-4 leukemia 95.6% | SR leukemia 112% | RPMI-8226 leukemia 108% | OVCAR-8 ovarian 104% | OVCAR-5 ovarian 107% | OVCAR-4 ovarian 113% | SK-OV-3 ovarian 100% | IGROV1 ovarian 109% | OVCAR-3 ovarian 99.5% | HS 578T breast 108% | NCI/ADR-RES ovarian 103%

COc1ccc(/C=C2/SC(=S)NC2=O)c(OC)c1OC
inactive: SK-MEL-2 melanoma 87.4% | EKVX NSCLC 65.9% | SN12C renal 78.7% | UO-31 renal 42.5% | TK-10 renal 81.3% | ACHN renal 77.4% | CAKI-1 renal 64.3% | A498 renal 54.2% | CCRF-CEM leukemia 76.8% | MOLT-4 leukemia 90.1% | SR leukemia 72.4% | RPMI-8226 leukemia 79.4% | OVCAR-8 ovarian 91.5% | OVCAR-5 ovarian 72.8% | OVCAR-4 ovarian 87.7% | SK-OV-3 ovarian 91.1% | IGROV1 ovarian 105% | OVCAR-3 ovarian 89.6% | HS 578T breast 63.6% | NCI/ADR-RES ovarian 85.2%

OCC1OC(n2cnc3c(NCc4ccco4)ncnc32)C(O)C1O (stereo not drawn)
active: SN12C renal 7.6% | ACHN renal 4.08% | A498 renal 9.69% | CCRF-CEM leukemia 6.74% | MOLT-4 leukemia -4.64% | SR leukemia 5.19% | OVCAR-8 ovarian 0.871% | SK-OV-3 ovarian -2.77% | IGROV1 ovarian -3.86% | OVCAR-3 ovarian -41.7%
inactive: SK-MEL-2 melanoma 76% | EKVX NSCLC 65.3% | UO-31 renal 20.4% | TK-10 renal 41.4% | CAKI-1 renal 14.1% | RPMI-8226 leukemia 50.8% | OVCAR-5 ovarian 28.8% | OVCAR-4 ovarian 23%

NC1=CC(=O)C(=O)c2cccnc21
inactive: SK-MEL-2 melanoma 77.9% | EKVX NSCLC 98.3% | SN12C renal 70% | UO-31 renal 47.8% | TK-10 renal 113% | ACHN renal 60.1% | CAKI-1 renal 83.1% | A498 renal 92.6% | CCRF-CEM leukemia 82.9% | MOLT-4 leukemia 106% | SR leukemia 86% | RPMI-8226 leukemia 73.8% | OVCAR-8 ovarian 76% | OVCAR-5 ovarian 101% | OVCAR-4 ovarian 91.8% | SK-OV-3 ovarian 93.9% | IGROV1 ovarian 76.7% | OVCAR-3 ovarian 84% | HS 578T breast 77.5% | NCI/ADR-RES ovarian 82.7%

Nc1ccc(CC[C@H]2CCC/C=C/[C@@H]3C[C@H](O)C[C@H]3[C@H](O)/C=C/C(=O)O2)cc1
inactive: ACHN renal 10% | OVCAR-5 ovarian 11.4% | OVCAR-4 ovarian 11.3% | SK-OV-3 ovarian 26.6% | IGROV1 ovarian 12% | HS 578T breast 39.6%
active: SK-MEL-2 melanoma -25.9% | EKVX NSCLC 8.9% | SN12C renal 7.47% | UO-31 renal 2.24% | TK-10 renal -53.8% | CAKI-1 renal 7.49% | A498 renal -32.4% | CCRF-CEM leukemia -3.7% | MOLT-4 leukemia -18.8% | SR leukemia 1.1% | RPMI-8226 leukemia -4.05% | OVCAR-8 ovarian 2.58% | OVCAR-3 ovarian -13.4%

CCC(CC)n1c(C)cc(=O)n1C(CC)CC
inactive: SK-MEL-2 melanoma 111% | EKVX NSCLC 113% | SN12C renal 105% | UO-31 renal 115% | TK-10 renal 109% | ACHN renal 101% | CAKI-1 renal 97.6% | A498 renal 116% | CCRF-CEM leukemia 107% | MOLT-4 leukemia 103% | SR leukemia 118% | RPMI-8226 leukemia 106% | OVCAR-8 ovarian 104% | OVCAR-5 ovarian 99.4% | OVCAR-4 ovarian 107% | SK-OV-3 ovarian 104% | IGROV1 ovarian 140% | OVCAR-3 ovarian 113% | HS 578T breast 110% | NCI/ADR-RES ovarian 107%

CC1(C)N=C(N)N=C(N)N1c1cccc(C#N)c1
inactive: SK-MEL-2 melanoma 79.1% | EKVX NSCLC 67% | SN12C renal 94.3% | UO-31 renal 77.9% | TK-10 renal 62.4% | ACHN renal 37.1% | CAKI-1 renal 95.2% | A498 renal 69.8% | CCRF-CEM leukemia 35.7% | MOLT-4 leukemia 31.2% | OVCAR-8 ovarian 33.8% | OVCAR-5 ovarian 51% | OVCAR-4 ovarian 97.3% | SK-OV-3 ovarian 82.9% | IGROV1 ovarian 42.6% | OVCAR-3 ovarian 60.7% | HS 578T breast 88.2%

CCOC(=O)CN(c1sc(C)c(C)c1C(=O)OCC)S(=O)(=O)c1ccc(C)cc1
inactive: SK-MEL-2 melanoma 127% | EKVX NSCLC 101% | SN12C renal 87% | UO-31 renal 80.7% | TK-10 renal 121% | ACHN renal 98.1% | CAKI-1 renal 72.8% | A498 renal 106% | CCRF-CEM leukemia 94.4% | MOLT-4 leukemia 97% | SR leukemia 96.9% | RPMI-8226 leukemia 98.2% | OVCAR-8 ovarian 105% | OVCAR-5 ovarian 107% | SK-OV-3 ovarian 87.1% | IGROV1 ovarian 111% | OVCAR-3 ovarian 109% | HS 578T breast 95.9% | NCI/ADR-RES ovarian 88%

c1ccc(CCCCc2ccc3ccccc3n2)cc1
inactive: SK-MEL-2 melanoma 94.3% | EKVX NSCLC 98.1% | SN12C renal 105% | UO-31 renal 91.4% | TK-10 renal 90.2% | ACHN renal 103% | CAKI-1 renal 99.4% | A498 renal 94.5% | CCRF-CEM leukemia 99.8% | MOLT-4 leukemia 97.3% | SR leukemia 99.7% | RPMI-8226 leukemia 103% | OVCAR-8 ovarian 101% | OVCAR-4 ovarian 111% | IGROV1 ovarian 100% | HS 578T breast 98.7% | NCI/ADR-RES ovarian 102%

O=C(N/N=C/c1cc([N+](=O)[O-])ccc1O)c1cccc2ccccc12
inactive: SK-MEL-2 melanoma 66.4% | EKVX NSCLC 33.5% | SN12C renal 51.1% | UO-31 renal 19.1% | TK-10 renal 46.3% | ACHN renal 15.7% | CAKI-1 renal 19.9% | A498 renal 62.4% | RPMI-8226 leukemia 21.5% | OVCAR-8 ovarian 22.8% | OVCAR-5 ovarian 47.2% | OVCAR-4 ovarian 20.2% | SK-OV-3 ovarian 41% | IGROV1 ovarian 39.8% | OVCAR-3 ovarian 27.2% | HS 578T breast 64.1% | NCI/ADR-RES ovarian 10.6%
active: CCRF-CEM leukemia -8.77% | MOLT-4 leukemia 9.21%

O=C(CCl)Oc1ccc(OC(=O)CCl)cc1
inactive: SK-MEL-2 melanoma 96.1% | EKVX NSCLC 90.4% | SN12C renal 87.2% | UO-31 renal 64.1% | TK-10 renal 113% | ACHN renal 75.2% | CAKI-1 renal 93.7% | A498 renal 97.4% | CCRF-CEM leukemia 13.3% | MOLT-4 leukemia 84.2% | SR leukemia 68.7% | RPMI-8226 leukemia 25.7% | OVCAR-8 ovarian 88.8% | OVCAR-5 ovarian 111% | OVCAR-4 ovarian 91.3% | IGROV1 ovarian 93.1% | OVCAR-3 ovarian 77.6% | HS 578T breast 82.4% | NCI/ADR-RES ovarian 79.4%

Nc1c(Br)cc(Br)c2c1[nH]c(=O)c1ccccc12
inactive: SK-MEL-2 melanoma 98.6% | EKVX NSCLC 57% | SN12C renal 80.1% | UO-31 renal 27.8% | TK-10 renal 31.5% | ACHN renal 10.9% | CAKI-1 renal 68.6% | A498 renal 53.8% | CCRF-CEM leukemia 93.2% | MOLT-4 leukemia 80.8% | SR leukemia 81.1% | RPMI-8226 leukemia 96.2% | OVCAR-8 ovarian 37.2% | OVCAR-5 ovarian 72.8% | SK-OV-3 ovarian 16.1% | IGROV1 ovarian 58.4% | HS 578T breast 30.5% | NCI/ADR-RES ovarian 44.3%

O=C(Nc1ccc(NS(=O)(=O)c2ccc(F)cc2)cc1)C12CC3CC(CC(C3)C1)C2
inactive: SK-MEL-2 melanoma 107% | EKVX NSCLC 74.4% | SN12C renal 92.6% | UO-31 renal 75.1% | TK-10 renal 96.7% | ACHN renal 102% | CAKI-1 renal 86% | A498 renal 90.8% | CCRF-CEM leukemia 84.2% | MOLT-4 leukemia 77.7% | RPMI-8226 leukemia 89.3% | OVCAR-8 ovarian 94.7% | OVCAR-4 ovarian 99% | SK-OV-3 ovarian 92.5% | IGROV1 ovarian 102% | OVCAR-3 ovarian 98.6% | HS 578T breast 94.4% | NCI/ADR-RES ovarian 85.5%
